The text below walks through data of PubChem BioAssay AID1628 (Sanford-Burnham Center for Chemical Genomics, 2009).

About 930 (0.49%) of roughly 190,000 compounds were called active.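 The calls were made as follows: active = z-score of insulin promoter reporter brightness in nuclei below -3 at 5 µM, with at least 500 cells counted; inconclusive = wells with under 500 cells, flagged as toxic or sparse; inactive = the rest.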 The list shows a part of the results. Entries with a potency or affinity are not part of this list.

The nature of this experiment: insulin promoter down-regulators in MIN6 cells, imaging, high-content screening, mouse beta cells (AID 1628). The settings on record: MIN6 insulin promoter GFP reporter, at 5 µM, active compounds read low.
On to `CC(C)Cn1cnc2c1c(=O)n(C)c(=O)n2C`, for which the z-score was -0.43 (inactive). In the case of `N#CC1CC(c2ccc([N+](=O)[O-])cc2)=NN1c1ccc([N+](=O)[O-])cc1` (configuration not stated) it was 5.36 (inactive); in that of `COc1ccc(N2C(=O)CCC(C(=O)NCCCN3CCC(C)CC3)C2c2ccc(OC)c(OC)c2)cc1` (configuration not stated), 4.36 (inactive); in that of `Cc1ccccc1-n1ncc2c(SCC(=O)NCc3cccs3)ncnc21`, 3.57 (inactive).

As to `CCOC(=O)c1ccc(NC(=O)C2(c3ccc(OC)cc3)CCCC2)cc1`, the z-score is -5.09 (active).

Consider `C(=C/c1nccc2c1[nH]c1ccccc12)/c1ccc2c(c1)OCO2`, for which the z-score was 10.6 (inactive). In the case of `COCCN1C(=O)/C(=C/c2ccc(N3CCCC3)cc2)SC1=S` it was 16.8 (inactive). In the case of `CCn1c(C2CC(=O)N(Cc3ccccc3)C2)nc2ccccc21` (configuration not stated) it was -5.96 (active).

Take `CCOC(=O)CC1C(=O)NCCN1S(=O)(=O)c1ccc(Cl)cc1Cl` (configuration not stated): the z-score was 3.29 (inactive). In the case of `CCc1c(C(=O)NC2CCCCC2)[nH]c(C)c1C(C)=O` it was 3.85 (inactive); in that of `COc1ccc(-c2ccc(-c3nnc(Cc4ccc(OC)c(OC)c4)o3)cc2)cc1`, -4.88 (active). In the case of `COC(CNC(=O)c1ccc(Cn2c(=S)[nH]c3cc4c(cc3c2=O)OCO4)cc1)OC` it was 3.48 (inactive); in that of `Cc1ccc(S(=O)(=O)Cn2nnnc2C(CC(C)C)N2CCN(c3ccccc3)CC2)cc1` (configuration not stated), -4.77 (active).

On to `CC1=NNC(=O)C1CCC(=O)N/N=C/c1ccc(C)cc1` (configuration not stated), for which the z-score is 3.3 (inactive). In the case of `CN(C)CCOCCOc1ccccc1-c1ccccc1` it was 4.97 (inactive). Consider `CCOC(=O)c1c(NC(=O)COC(=O)c2cc(OC)c(OC)cc2[N+](=O)[O-])sc(C)c1C`, for which the z-score was -7.34 (active). In the case of `COC(=O)c1ccc(OCCn2cnc3ccccc3c2=O)cc1` it was 0.57 (inactive); in that of `O=c1[nH]c2ccccc2c(O)c1O`, -0.06 (inactive); in that of `COc1ccc(C(=O)CSc2nnc(Cn3cnc4ccccc43)o2)cc1`, -3.47 (active).

In the case of `CCOc1ccc(-n2c(SCC(=O)NC(C)CC)nc3n[nH]c(C)c3c2=N)cc1` (configuration not stated), the z-score was 3 (inactive). In the case of `O=C(NCCCn1ccnc1)/C(=C/c1ccco1)NC(=O)c1cccs1` it was 3.41 (inactive); in that of `Oc1c(/C=C/C=C/C=Nc2ccccc2)sc(=S)n1Cc1ccccc1`, 3.27 (inactive). `Cc1onc(-c2c(Cl)cccc2Cl)c1C(=O)NCc1ccco1`: the z-score was -0.41 (inactive). In the case of `CCOc1ccc(NC(=O)Cn2c(=O)oc3ccccc32)cc1` it was 3.64 (inactive).

With `N#CC(C#N)=C1C=C2C=C(N3CCCCC3)CCC2CC1` (configuration not stated), the z-score is 18.2 (inactive).

Take `Cc1ccc(C2(C(F)(F)F)N=C3Sc4cc(C)ccc4N3C(=O)N2)cc1` (configuration not stated): the z-score is 3.48 (inactive). On to `O=C(COc1ccc(S(=O)(=O)NCc2ccccc2)cc1Cl)N1CCOCC1`, for which the z-score is -4.71 (active). As for `CCc1nc(Nc2ccc(N3CCN(C(C)=O)CC3)cc2)c2oc3ccccc3c2n1`, the z-score was -4.54 (active). In the case of `COc1ccc(C(=O)Nc2ccc3nc(C)sc3c2)cc1OC` it was 1.51 (inactive); in that of `CCCOC(=O)c1ccc(NC(=O)c2cc(OC)c(OC)c(OC)c2Br)cc1`, -3.3 (active); in that of `CCCc1cc(-n2ccnc2)n2c(nc3ccccc32)c1C#N`, 5.52 (inactive). In the case of `CCCCN1C(=O)/C(=C/C=C2\Oc3ccccc3N2CC)SC1=S` it was 16.7 (inactive); in that of `CCCNC(=O)N1CCC(C(=O)c2ccc(Cl)cc2)CC1`, 3.79 (inactive); in that of `CCOc1ccc2nc(NCCCNS(=O)(=O)c3ccc(C)cc3)c(C#N)cc2c1`, 1.84 (inactive). On to `Cc1ccccc1C(=O)NC1CCN(C(=O)N2CCOCC2)CC1`, for which the z-score is 1.27 (inactive). In the case of `O=C(COc1ccc(Cl)cc1)NCc1nnc(SCC(=O)NC2CCCCC2)o1` it was 3.28 (inactive); in that of `CSc1nc(-c2ccco2)nn1C(=O)c1ccco1`, -6.58 (active); in that of `COCCCNc1c2c3c(cccc3[nH]c1=O)C(=O)c1ccccc1-2`, 13.6 (inactive). In the case of `Cc1ccc2c(c1)cc(CN(Cc1ccc3c(c1)OCO3)S(=O)(=O)c1ccccc1)c1nnnn12` it was -3.75 (active).

As for `CCOC(=O)C1C(=O)C=C(/C=C/c2ccc(N(C)C)cc2)CC1c1ccccc1` (configuration not stated), the z-score is 9.81 (inactive). Turning to `COc1ccccc1NC(=O)COC(=O)C1CC2C=CC1C2` (configuration not stated), the z-score was 3.01 (inactive). In the case of `c1ccc(-c2cnn3c(-c4ccccc4)c(-c4ccccc4)nc3n2)cc1` it was 17 (inactive); in that of `CN(C)N(C)C(=O)C(O)(c1ccccc1)c1ccccc1`, -3.03 (active). In the case of `Cc1cccc2cc3c(N)c(C(=O)N4CCc5ccccc54)sc3nc12` it was 4.42 (inactive); in that of `CCCCCn1c(=O)c(-c2nc3ccccc3[nH]2)c(O)c2ccccc21`, -5.3 (active); in that of `Nc1c(C(=O)c2ccc(Cl)cc2)sc2nsc(SCCN3CCOCC3)c12`, 4.91 (inactive). In the case of `COC(=O)c1ccc(C(=O)Nc2cc(Cl)ccc2Cl)cc1NC(=O)c1ccc(N(C)C)cc1` it was -4.37 (active); in that of `C/C(=C\c1ccccc1)CN1CCN(c2ccccc2)CC1`, 1.49 (inactive). In the case of `CC(OC(=O)c1ccc2ncsc2c1)C(=O)Nc1ncc(Cl)cc1Cl` (configuration not stated), the z-score is -5.12 (active). In the case of `CCOc1ccc(N2CC(C(=O)NCc3ccc(F)cc3)CC2=O)cc1` (configuration not stated) it was -5.37 (active); in that of `CCOC(=O)C(C(C)=O)C(c1ccc(OCCC(C)C)cc1)C(C(C)=O)C(=O)OCC` (configuration not stated), 0.98 (inactive).

For `Cc1cc(Cl)ccc1OCC(=O)OCC(=O)Nc1ccc(F)c([N+](=O)[O-])c1`, the z-score was -5.99 (active). In the case of `CCCc1cc(=O)[nH]c(SCC(=O)NCCCC(=O)OCC)n1` it was 3.15 (inactive); in that of `CC(=O)c1c(N2CCOCC2)[nH]c(-c2ccccc2)nc1=S`, 7.72 (inactive); in that of `C1=C(N2CCOCC2)/C(=C/c2nc3ccccc3[nH]2)CC1`, 3.43 (inactive). In the case of `Cc1sc2ncn(CC(=O)NCCCC(=O)N3CCN(c4ncccn4)CC3)c(=O)c2c1C` it was -4.71 (active); in that of `c1ccc(-c2ccc(-c3nccc4ccccc34)[nH]2)cc1`, 4.38 (inactive).

Consider `C=CCn1c(/N=C/c2ccc3c(c2)OCO3)nc2ccccc21`, for which the z-score was 0.8 (inactive). Regarding `CCN(CC)CCCOC(=O)C(c1ccccc1)c1ccccc1`, the z-score was 0.01 (inactive). In the case of `Cc1nc2c(oc3ccccc32)c(=O)o1` it was 4.23 (inactive). In the case of `COc1ccc(CCNc2ncnc3cc(OC)c(OC)cc23)cc1OC` it was -3.22 (active); in that of `O=C(COC(=O)c1ccco1)Nc1ccc2c(c1)OCCO2`, 0.45 (inactive).
